# Results as given in PubChem BioAssay AID686978 (National Center for Advancing Translational Sciences (NCATS), 2013).
# Screen size: about 420,000 compounds; about 64,000 (15%) were called active. Inconclusive results (about 27%) are left out. Not all results are given here. Values without a mark were called inactive. Calls follow the shape of the dose curve; as a rule, active = well fitted inhibition curve with a large enough effect; inconclusive = small, poorly fitted or top-dose-only effect; inactive = flat fitted curve, though single readings scatter.
# Test: qHTS for Inhibitors of human tyrosyl-DNA phosphodiesterase 1 (TDP1): qHTS in cells in absence of CPT; also: nearly all actives have a fitted effect of over 55% in size
# Details: DT40 Tdp1-/- hTDP1 cells, no CPT, ATP luminescence, 48 h; activity change, negative = growth inhibition: at 46.2 µM (top of the series)
# Method in brief: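 Stably hTDP1-transfected Tdp1-null chicken DT40 cells were treated with library compounds minus camptothecin and grown for at least 48 hr at 37 °C, after which cellular ATP was quantified by luminescence.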
# % is scaled to controls: 0 for no effect and ±100 for the full control effect; potency is read from the fitted curve at half-maximal effect.
Compound,"activity change, negative = growth inhibition",Potency
Cc1ccc(N2C(=O)C(CC(=O)Nc3cccc(F)c3)N(CCc3ccncc3)C2=O)cc1 (stereo unspecified),-19.1%,
Cc1cc(C)cc(NC(=O)C2CCN(c3nc(C)cc(C)n3)CC2)c1,-8.01%,
COCC(C)N=CC1=C(O)CC(C)(C)CC1=O (stereo unspecified),-10.1%,
COc1ccc(C)cc1-n1nnnc1SCc1nc2ccccc2c(=O)[nH]1,,9.2 µM (active)
CC(C)(C)c1ccc(C(CC(=O)O)NS(=O)(=O)Cc2ccccc2)cc1 (stereo unspecified),12.1%,
CC(C)(C)c1ccc(C(=O)NCC(=O)OCN2C(=O)c3ccccc3C2=O)cc1,-16.3%,
O=C(NCc1cccc(C(F)(F)F)c1)c1cccc(S(=O)(=O)N2CCN(Cc3ccccc3)CC2)c1,,18.4 µM (active)
Cc1ccc2c(=O)c(C(=O)c3cccc(Cl)c3)cn(CC(=O)NCc3ccccc3)c2n1,-26.2%,
COc1ccccc1CCCNC(=O)C1CCC(=O)N(CCN2CCOCC2)C1 (stereo unspecified),19%,
Cc1ccc(C)c(-n2c(SCC(=O)O)nc3sc4c(c3c2=O)CCCC4)c1,-16.6%,
Cc1ccccc1NC(=O)NNC(=O)OC(C)(C)C,-0.379%,
COc1ccc(C(=O)NCCc2ccc(S(N)(=O)=O)cc2)cc1OC,-4.05%,
O=C(NNC(=O)c1ccc(Cl)cc1Cl)c1cccs1,-6.88%,
O=C(c1cc(-c2ccc(O)cc2)on1)N1CCOCC1,-0.712%,
COc1ccc(CCNS(=O)(=O)c2ccc(Cl)s2)cc1OC,-25.5%,
COc1ccc(-c2ccc(CN3C(C(C)C)C(=O)N(Cc4cn(CC5CCCCC5)nn4)CCS3(=O)=O)cc2)cn1 (stereo unspecified),,23.1 µM (active)
CCOc1ccc(NC(=O)c2c(NC(=O)Cc3ccccc3)sc3c2CCCCC3)cc1,,20.6 µM (active)
CC1CCCN(S(=O)(=O)c2ccc(C(=O)Nc3nnc(-c4ccncc4)o3)cc2)C1 (stereo unspecified),,10.3 µM (active)
Cc1cccc(C)c1OC(=O)CSc1nnc(-c2ccccc2)o1,-24%,
CCOc1ccc(NC(=S)N2CCCCCC2)cc1,8.01%,
CC1(C)C2CC=C(/C=N/NC(=O)C3CC3)C1C2 (stereo unspecified),-4.07%,
Cc1ccccc1SCC(=O)OCC(=O)N1CC(=O)Nc2ccccc21,7.53%,

Compound,"activity change, negative = growth inhibition",Potency
COc1cccc(C(=O)NCCS(=O)(=O)NCC2CCCO2)c1 (stereo unspecified),-6.41%,
COc1ccc2occ(C(=O)c3ccc(N=C(C)N(C)C)cc3)c2c1,,23.1 µM (active)
COCCN1C(=O)C(=O)/C(=C(/O)c2ccc(S(=O)(=O)N3CCCCC3)cc2)C1c1ccc(OC)c(OC)c1 (stereo unspecified),1.45%,
C/C(=N\Nc1nc(Nc2ccccc2)nc(N2CCOCC2)n1)c1cccs1,,20.6 µM (active)
c1ccc2c(c1)nnn2-c1ccncc1,,5.17 µM (active)
Cc1cc(NC(=O)CSC2=NS(=O)(=O)c3cc(Cl)ccc3N2)no1,11.7%,
Nc1ccc2c(c1)C(=Cc1cccnc1)c1ccccc1-2,-8.08%,
O=C(CC(n1cncn1)C(Cl)(Cl)Cl)c1ccc([N+](=O)[O-])cc1 (stereo unspecified),,14.6 µM (active)
NC(=S)c1ccc(C(N)=S)o1,-1.35%,
C[n+]1ccc(C(=O)NCc2ccccc2)cc1,4.77%,
COc1ccc(S(=O)(=O)N2CCC(C(=O)OCC(=O)c3ccccc3)CC2)cc1[N+](=O)[O-],-10.2%,
CC(C)CN(C(=O)CSc1nncn1C)C1CCS(=O)(=O)C1 (stereo unspecified),-14.8%,
C[C@H](CO)N1C[C@H](C)[C@@H](CN(C)S(=O)(=O)c2ccc(Oc3ccccc3)cc2)OCc2cn(nn2)CCCC1=O,-20.9%,
COc1ccc(N2CCN(C(=O)COC(=O)c3cccc(S(=O)(=O)Nc4ccccc4OC)c3)CC2)cc1,,20.6 µM (active)
Cc1cccc([C@@H]2[C@@H]3C(=O)N(Cc4ccccc4)C(=O)[C@@H]3[C@]3(Cc4ccc(Cl)cc4)C(=O)N(c4cccc(Cl)c4)C(=O)N23)c1,-6.02%,
C[C@H](NC(=O)[C@@H]1CCCN1C(=O)[C@@H]1CCCN1C(=O)c1ccccc1)c1ccccc1,-23.5%,
COc1ccc(/C=N/OCC(=O)N(Cc2ccccc2)c2ccccc2C(=O)O)cc1,-1.1%,
COC(=O)[C@@H](NC(=O)NCc1cccc(OC)c1)C(C)C,-10.4%,
COc1cc2cc(C(=O)N/N=C/c3cccc(OC)c3OC)[nH]c2cc1OC,,13 µM (active)
O=C1c2ccccc2C(c2nc3ccccc3[nH]2)N1c1ccccc1 (stereo unspecified),8.04%,
Cc1ccc(-n2c(SCC(=O)Nc3ccc4c(c3)OCO4)nnc2-c2ccccn2)cc1,-12.9%,
Cc1cc(O)ccc1-c1cnc2ccccc2n1,-24.8%,

Compound,"activity change, negative = growth inhibition",Potency
CCOc1cc(/C=N/O)ccc1OCc1ccccc1F,-23.7%,
COC(=O)c1ccc(C2NC(=O)NC(C)=C2C(=O)N(C)C)cc1 (stereo unspecified),-2.25%,
Cc1ccc(-c2nnn(CC(=O)N(Cc3ccco3)C(C(=O)NC(C)(C)C)c3ccncc3)n2)o1 (stereo unspecified),5.93%,
O=C(CCN1C(=O)c2ccccc2C1=O)NNC(=O)c1ccc(Cl)cc1Cl,11.4%,
O=C(Nc1ccc(-c2cscn2)cc1)C1CCCN(Cc2ccc(CO)o2)C1 (stereo unspecified),-0.798%,
CC(=O)Nc1ccc(NC(=O)C(C)OC(=O)C2CC(=O)N(CCc3ccccc3)C2)cc1 (stereo unspecified),-12.2%,
COc1ccc(CNC(=O)CCCn2nc(C)c([N+](=O)[O-])c2C)cc1,-22%,
CCCCCCCCCCOC(=O)Cn1c(COc2ccc(C)cc2)[n+](C)c2ccccc21,,3.26 µM (active)
Cc1[nH]c2ccccc2c1C(=O)CSCC(=O)O,-16.8%,
COC(=O)c1ccc(NC(=O)c2cc(Cl)ccc2OC)cc1,16.5%,
O=c1cc(CN2CCN(S(=O)(=O)/C=C/c3ccccc3)CC2)c2ccc(O)cc2o1,,20.6 µM (active)
Cc1cc2cc3c(N)[nH]nc3nc2cc1C,-21.4%,
O=C(CSc1ccccn1)N1CCN(S(=O)(=O)c2ccc(Cl)cc2)CC1,-22.9%,
CCc1nnc(NC(=O)/C=C/c2ccc(C)o2)s1,5.94%,
Cc1cc2c(cc1S(=O)(=O)NCc1ccc(Cl)cc1)OCC(=O)N2,2.83%,
CN(C)C(=O)c1ccc(NC(=O)COC(=O)c2cc3c(s2)CCCCC3)cc1,-5.24%,
Cc1cccc(NC(=O)c2ccc(OCC(=O)NCc3ccccc3)cc2)c1C,-22.1%,
COc1cccc(CNc2nc(NCc3ccccc3OC)nc3ccsc23)c1,,9.2 µM (active)
CCN(CCCNC(=O)CCn1c(=O)[nH]c2ccsc2c1=O)c1ccccc1,-5.18%,
O=C(Cc1cccc2ccccc12)NCCC1=CCCCC1,,29.1 µM (active)
CC(C)OCCCNC(=O)c1cc(Sc2ccc(F)cc2)nc2ccccc12,-86.9%,
CCC1(CC)C(=O)C2=C3C1[C@H](C(=O)OC)C=C(C(=O)OC)C[C@H]3[C@H]1C(=O)N(Cc3ccccc3)C(=O)[C@H]1[C@H]2C (stereo partly specified),,16.4 µM (active)
